Results on 37 compounds are retold here after PubChem BioAssay (EPA / NIEHS).

Molecules are shown by their SMILES. Inconclusive results are not listed. Activity calls are given as the source filed them. How the source made its calls: active means hit-call score of the fitted dose curve at least 0.9, where 1 is the maximum; inconclusive means response in the unintended direction; inactive means score below 0.9.

The experiment in a line: ACEA_ER_AUC_viability: ACEA Biosciences xCELLigence Real-Time Cell Analysis on Estrogen Receptor Agonism for Viability (AID 2283782).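 Further: continuous compound exposure with impedance area under curve over 80 h; hit means loss of impedance signal meaning reduced cell growth or viability.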 In a few lines:
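T47D cells preconditioned in phenol red-free RPMI with charcoal-stripped FBS, then dosed with 8-point 1:4 series from 100 uM (up to 0.5% DMSO). Impedance monitored up to ~80 h; area-under-curve loss versus DMSO taken as viability.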
`CC(=O)OC/C=C(C)/C=C/C=C(C)/C=C/C1=C(C)CCCC1(C)C`: the AC50 was 68.5 µM (active).

Take `O=S(=O)(O)c1cc(O)c(O)c(S(=O)(=O)O)c1`: the outcome was inactive.

Turning to `C=CC(=O)OCC(CO)(COC(=O)C=C)COC(=O)C=C`, the concentration at half-maximal activity (AC50) was 2.64 µM (active).

With `O=C(C=Cc1ccccc1)OCCCc1ccccc1`, the half-maximal activity concentration (AC50) is 60 µM (active).

In the case of `CCOC(=O)CC1(C)OCC(C)O1` (configuration not stated), the compound was classed as inactive.

For `CC(=O)CCC(=O)O`, the call was inactive.

On to `CC1(C)[C@H](C=C(Cl)Cl)[C@H]1C(=O)OCc1cccc(Oc2ccccc2)c1`, for which the concentration at half-maximal activity (AC50) is 12.5 µM (active).

Regarding `CCCCCCCCCCCCCC(=O)OCC`, the half-maximal activity concentration (AC50) is 50 µM (active).

As to `CCCCCCOC(C)=O`, the AC50 was 38.5 µM (active).

Take `CCCCCCCCCCCCOC(C)=O`: the compound was called inactive.

Turning to `CC(=O)OCC=C(C)CCC=C(C)CCC=C(C)C`, the result was inactive.

`NC(=O)c1c(Cl)cccc1Cl`: the outcome was inactive.

For the compound `CC(C)COC(=O)c1ccccc1`, the result was inactive.

Take `CC/C=C/CCCCCCCCCCOC(C)=O`: the compound was classed as inactive.

Regarding `C[Si]1(C)N[Si](C)(C)N[Si](C)(C)N1`, the compound was classed as inactive.

For the compound `OC[C@@H](O)[C@H](O)[C@@H](O)[C@@H](O)CO`, the call was inactive.

For `CCCCCCCCCC(=O)OCC`, the compound was called inactive.

For `O=C(O)C(F)(F)OC(F)(F)C(F)(F)OC(F)(F)C(F)(F)C(F)(F)C(F)(F)F`, the compound was called inactive.

With `C=C(C)C(=O)OCCOCCOC(=O)C(=C)C`, the concentration at half-maximal activity (AC50) is 21.2 µM (active).

Turning to `CCCCCCCCCCCCCCCCCC(=O)OCCCCCCCCCCCCCC(C)C`, the AC50 was 77 µM (active).

For the compound `CN(C)c1ccc(C=O)cc1`, the compound was classed as inactive.

On to `CC(=O)c1cccnc1`, for which the compound was classed as inactive.

For the compound `CC=CC(=O)C1=C(C)C=CCC1(C)C`, the result was inactive.

Regarding `CCCC1CCOC(C)S1` (configuration not stated), the result was inactive.

For `C/C=C(\C)C(=O)OC/C=C(\C)CCC=C(C)C`, the half-maximal activity concentration (AC50) was 78.2 µM (active).

Regarding `CCOC(=O)C(=O)OCC`, the compound was called inactive.

Take `CC1=CC[C@@H](C(C)(C)O)CC1`: the result was inactive.

As for `CCOC(=O)C=Cc1ccccc1`, the compound was called inactive.

In the case of `Cc1ccc(C(C)(C)O)cc1`, the call was inactive.

Consider `CCCCC1CCCCC(=O)O1` (configuration not stated), for which the outcome was inactive.

Regarding `O=C(O)c1cc(C(=O)O)c(C(=O)O)cc1C(=O)O`, the call was inactive.

In the case of `CCC=C(C)C=O`, the call was inactive.

Consider `O=S1(=O)CC(Cl)(Cl)C(Cl)(Cl)C1`, for which the AC50 was 1.42 µM (active).

As to `CC(C)Cc1ccc(C(C)C(=O)O)cc1` (configuration not stated), the compound was classed as inactive.

For the compound `C1COCO1`, the compound was classed as inactive.

For the compound `CC(CO)c1ccccc1` (configuration not stated), the outcome was inactive.

For `CC1=CC(O)CC(C)(C)C1` (configuration not stated), the AC50 is 71.8 µM (active).
